Assay results reported in PubChem BioAssay AID1159580 (chemical genetic matrix, 2015).
Where “and” joins values, the source holds several entries; their conditions need not be identical. Identical values can stand only once. Screen size: about 5,500 compounds; about 2,000 (36%) were called active. About 18% were inconclusive and are not listed. Cut-off read from the data, not from the text of the source: active = normalized growth mostly below about 0.91 (no sharp cut-off); inconclusive = no clear call, values can overlap the other calls; inactive = mostly above about 0.92. Some of the results follow.

Experiment: chemical genetic growth profiling, strain panel (AID 1159580);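 note: tested at 20 µM; growth read once vehicle control cultures reached saturation at 30 °C; 1 = growth at the plate median or of vehicle wells; lower values mean less growth of the strain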
Conditions: S. cerevisiae deletion strains, growth OD

Measured: normalized growth

Cn1c(=O)c2c(ncn2C)n(C)c1=O
inactive: locus YAL013W, strain DEP1, stronger effect = lower value 0.997 | locus YAL021C, strain ccr4, stronger effect = lower value 1.01 | locus YAL026C, strain drs2, stronger effect = lower value 0.975 | locus YAL030W, strain snc1, stronger effect = lower value 0.97 | locus YAL040C, strain CLN3, stronger effect = lower value 1.02 | locus YBL061C, strain skt5, stronger effect = lower value 0.962 | locus YBR009C, strain hhf1, stronger effect = lower value 0.94 | locus YBR021W, strain FUR4, stronger effect = lower value 1.01 | locus YBR023C, strain chs3, stronger effect = lower value 0.978 | locus YBR171W, strain sec66, stronger effect = lower value 0.94 | locus YBR229C, strain ROT2, stronger effect = lower value 0.998 | locus YBR231C, strain swc5, stronger effect = lower value 0.989 | locus YBR279W, strain paf1, stronger effect = lower value 0.982 | locus YCL011C, strain gbp2, stronger effect = lower value 0.922 | locus YCL016C, strain dcc1, stronger effect = lower value 0.936 | locus YCL029C, strain bik1, stronger effect = lower value 1.02 | locus YCL061C, strain MRC1 (second series), stronger effect = lower value 1.01 | locus YCL061C, strain MRC1, stronger effect = lower value 0.98 | locus YCL069W, strain vba3, stronger effect = lower value 0.973 | locus YCR088W, strain abp1, stronger effect = lower value 0.983 | locus YDL005C, strain med2, stronger effect = lower value 0.99 | locus YDL035C, strain GPR1, stronger effect = lower value 1.02 | locus YDL040C, strain nat1, stronger effect = lower value 0.987 | locus YDL074C, strain BRE1, stronger effect = lower value 1.03 | locus YDL101C, strain DUN1, stronger effect = lower value 0.999 | locus YDL134C, strain PPH21, stronger effect = lower value 0.992 | locus YDL185W, strain tfp1, stronger effect = lower value 1.02 | locus YDL192W, strain arf1, stronger effect = lower value 1 | locus YDR001C, strain nth1, stronger effect = lower value 0.966 | locus YDR069C, strain doa4, stronger effect = lower value 0.961 | locus YDR101C, strain arx1, stronger effect = lower value 1.04 | locus YDR137W, strain rgp1, stronger effect = lower value 0.943 | locus YDR150W, strain NUM1, stronger effect = lower value 0.998 | locus YDR159W, strain sac3, stronger effect = lower value 0.961 | locus YDR162C, strain NBP2, stronger effect = lower value 0.998 | locus YDR195W, strain ref2 0.99 | locus YDR297W, strain sur2, stronger effect = lower value 0.98 | locus YDR318W, strain mcm21, stronger effect = lower value 0.99 | locus YDR334W, strain swr1, stronger effect = lower value 0.914 | locus YDR335W, strain msn5, stronger effect = lower value 0.969 | locus YDR363W, strain ESC2, stronger effect = lower value 0.985 | locus YDR388W, stronger effect = lower value 1 | locus YDR392W, strain spt3, stronger effect = lower value 0.942 | locus YDR502C, strain sam2, stronger effect = lower value 1.01 | locus YEL003W, strain gim4, stronger effect = lower value 0.979 | locus YEL037C, strain rad23, stronger effect = lower value 0.972 | locus YEL061C, strain CIN8 (second series), stronger effect = lower value 0.977 | locus YEL061C, strain CIN8, stronger effect = lower value 0.996 | locus YER002W, strain NOP16, stronger effect = lower value 1.01 | locus YER015W, strain faa2, stronger effect = lower value 0.971 | locus YER016W, strain bim1, stronger effect = lower value 0.948 | locus YER110C, stronger effect = lower value 1.01 | locus YER111C, strain swi4, stronger effect = lower value 0.949 | locus YER155C, strain BEM2 (second series), stronger effect = lower value 1 | locus YER155C, strain BEM2, stronger effect = lower value 0.994 | locus YER167W, strain BCK2, stronger effect = lower value 1 | locus YFR010W, strain ubp6, stronger effect = lower value 0.96 | locus YGL078C, strain dbp3, stronger effect = lower value 1.02 | locus YGL086W, strain mad1, stronger effect = lower value 1.01 | locus YGL167C, strain pmr1, stronger effect = lower value 0.945 | locus YGL173C, strain kem1, stronger effect = lower value 0.938 | locus YGL227W, strain vid30, stronger effect = lower value 0.97 | locus YGL240W, strain doc1, stronger effect = lower value 0.987 | locus YGL248W, strain PDE1, stronger effect = lower value 1 | locus YGL253W, strain hxk2, stronger effect = lower value 0.982 | locus YGR078C, strain PAC10, stronger effect = lower value 0.995 and 0.992 | locus YGR135W, strain pre9, stronger effect = lower value 0.999 | locus YGR229C, strain SMI1, stronger effect = lower value 0.995 | locus YGR252W, strain gcn5, stronger effect = lower value 1.01 | locus YHR013C, strain ard1, stronger effect = lower value 0.947 | locus YHR027C, strain rpn1, stronger effect = lower value 0.932 | locus YHR030C, strain SLT2, stronger effect = lower value 1 and 1.02 | locus YHR079C, strain IRE1 (second series), stronger effect = lower value 1.01 | locus YHR079C, strain IRE1, stronger effect = lower value 0.993 | locus YHR094C, strain hxt1, stronger effect = lower value 1.01 | locus YHR129C, strain ARP1, stronger effect = lower value 0.996 | locus YHR142W, strain chs7, stronger effect = lower value 0.899 | locus YHR200W, strain rpn10, stronger effect = lower value 1.02 | locus YIL066C, strain RNR3, stronger effect = lower value 1.01 | locus YIL073C, strain SPO22, stronger effect = lower value 1.04 | locus YIL125W, strain kgd1, stronger effect = lower value 1.01 | locus YIR030C, strain dcg1, stronger effect = lower value 0.999 | locus YJL092W, strain hpr5, stronger effect = lower value 0.956 | locus YJL095W, strain BCK1 (second series), stronger effect = lower value 0.967 | locus YJL095W, strain BCK1, stronger effect = lower value 0.985 and 1.04 | locus YJL115W, strain asf1, stronger effect = lower value 0.939 | locus YJL129C, strain trk1, stronger effect = lower value 0.95 | locus YJL134W, strain LCB3, stronger effect = lower value 1 | locus YJL154C, strain vps35, stronger effect = lower value 0.976 | locus YJL164C, strain tpk1, stronger effect = lower value 0.964 | locus YJL166W, strain qcr8, stronger effect = lower value 0.977 | locus YJL168C, strain set2, stronger effect = lower value 0.997 | locus YJL187C, strain SWE1 (second series), stronger effect = lower value 1.01 | locus YJL187C, strain SWE1, stronger effect = lower value 0.966
